{
  "source": "the supplement of paper PMC13380429",
  "key": {"[1]": {"test_system": "Vero E6 infected with SARS-CoV-2", "experiment": "morphology score (similarity to uninfected cells); higher = more like uninfected cells", "settings": "24 h"}, "[2]": {"test_system": "Vero E6 infected with SARS-CoV-2", "experiment": "SARS-CoV-2 infection rate relative to infected DMSO; higher = more infection, active = 60 or less", "settings": "24 h"}},
  "data": [
    {"smiles": "CCOC(=O)[C@@H](C)Oc1cccc2c(=O)n(CC(=O)Nc3ccc4c(c3)OCCO4)ccc12", "note": "(10 µM)", "values": [
      {"measurement": "morphology score", "setting": "[1]", "result": -0.204},
      {"measurement": "SARS-CoV-2 infection rate", "setting": "[2]", "result": "108% (inactive)"}
    ]},
    {"smiles": "CC(C)=CCC[C@](C)(O[C@@H]1O[C@H](CO)[C@@H](O)[C@H](O)[C@H]1O)[C@H]1CC[C@]2(C)[C@@H]1[C@H](O)C[C@@H]1[C@@]3(C)CC[C@H](O)C(C)(C)[C@@H]3CC[C@]12C", "note": "[ginsenoside-C-K] (10 µM)", "values": [
      {"measurement": "morphology score", "setting": "[1]", "result": 0.0257},
      {"measurement": "SARS-CoV-2 infection rate", "setting": "[2]", "result": "118% (inactive)"}
    ]},
    {"smiles": "Nc1nc(-c2ccc(Cl)c(Cl)c2)c(-c2ccncc2)s1", "note": "(10 µM)", "values": [
      {"measurement": "morphology score", "setting": "[1]", "result": 0.37},
      {"measurement": "SARS-CoV-2 infection rate", "setting": "[2]", "result": "99.5% (inactive)"}
    ]},
    {"smiles": "CCC/C=C1\\OC(=O)C2=C1CCC=C2", "note": "[ligustilide] (10 µM)", "values": [
      {"measurement": "morphology score", "setting": "[1]", "result": 0.0279},
      {"measurement": "SARS-CoV-2 infection rate", "setting": "[2]", "result": "108% (inactive)"}
    ]},
    {"smiles": "Oc1nc(-c2ccc(C(F)(F)F)cc2)nc2c1CSCC2", "note": "(0.833333 µM)", "values": [
      {"measurement": "morphology score", "setting": "[1]", "result": 0.149},
      {"measurement": "SARS-CoV-2 infection rate", "setting": "[2]", "result": "94% (inactive)"}
    ]},
    {"smiles": "Nc1nccc(-c2ccc3noc(-c4ccc(Cl)cc4)c3c2)n1", "note": "[PIM-1-Inhibitor-2] (10 µM)", "values": [
      {"measurement": "morphology score", "setting": "[1]", "result": -0.089},
      {"measurement": "SARS-CoV-2 infection rate", "setting": "[2]", "result": "111% (inactive)"}
    ]},
    {"smiles": "c1ccc2c(c1)sc1ccccc12", "note": "[dibenzothiophene] (10 µM)", "values": [
      {"measurement": "morphology score", "setting": "[1]", "result": 0.0443},
      {"measurement": "SARS-CoV-2 infection rate", "setting": "[2]", "result": "105% (inactive)"}
    ]},
    {"smiles": "CSc1ccc(OCc2ncc([N+](=O)[O-])n2C)cc1", "note": "[fexinidazole] (10 µM)", "values": [
      {"measurement": "morphology score", "setting": "[1]", "result": -0.0351},
      {"measurement": "SARS-CoV-2 infection rate", "setting": "[2]", "result": "114% (inactive)"}
    ]},
    {"smiles": "CCCCN(CCCC)CCC(O)c1cc2c(Cl)cc(Cl)cc2c2cc(C(F)(F)F)ccc12", "note": "(stereo not given) [halofantrine] (10 µM)", "values": [
      {"measurement": "morphology score", "setting": "[1]", "result": 0.406},
      {"measurement": "SARS-CoV-2 infection rate", "setting": "[2]", "result": "79.5% (inactive)"}
    ]},
    {"smiles": "O=C(/C=C/c1ccc(O)c(O)c1)O[C@H](Cc1ccc(O)c(O)c1)C(=O)O", "note": "[rosmarinic-acid] (10 µM)", "values": [
      {"measurement": "morphology score", "setting": "[1]", "result": 0.152},
      {"measurement": "SARS-CoV-2 infection rate", "setting": "[2]", "result": "94.5% (inactive)"}
    ]}
  ]
}
